High-throughput results deposited in PubChem by National Center for Advancing Translational Sciences (NCATS).
The list is not random: actives were taken first. Their share in the collection is about 3%.
KDM5B inh: blocks human KDM5B histone demethylase activity; actives 2.6% (n = 220,000); Potency, µM (highest dose often 57.7 µM), actives largely listed as inhibitors; KDM5B demethylase, FDH-coupled NADH fluorescence (FDH is formaldehyde dehydrogenase); AID 1347165; Q9UGL1; note: potency is the fitted concentration of half-maximal effect; 0% is about no effect; nearly all actives have a fitted effect of over 70% in size
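Coupled FDH/NAD⁺ fluorescence readout. KDM5BΔAP 200 nM final; compound titration, 10 min RT preincubation; substrate mix 12.5 µM H3K4me3, 25 µM 2-OG, 50 µM Fe(II), 100 µM ascorbate, 0.25 mM NAD⁺, 0.25 U/mL FDH; ΔRFU over 30 min.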
SNCA expr inhib: reduces expression of the alpha-synuclein gene; actives 0.17% (n = 140,000); HEK-293 SNCA-luciferase knock-in, luminescence, 24 h; Potency, µM (doses to about 57.2 µM), for the others: top-dose activity change, negative = inhibition, actives largely listed as inhibitors;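 note: potency is the fitted concentration of half-maximal effect; plate controls were DMSO cells for no effect and cell-free wells for full effect; nearly all actives have a fitted effect of over 45% in size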
SNCA viab count: reduces viability of HEK-293 SNCA reporter cells | HEK-293-SNCA-luc viability, GF-AFC fluorescence, 24 h | actives 0.12% (n = 150,000) | Potency, µM (highest dose often 57.1 µM), inactives show at the top dose activity change, negative = cytotoxicity, most hits filed as cytotoxic;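 note: potency is the fitted concentration of half-maximal effect; 0% = DMSO-treated cells and -100% = medium-only wells without cells; nearly all actives have a fitted effect of over 30% in size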
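HEK-293-SNCA-luc cells (1500/well) plated 24 h, then exposed 24 h to a dilution series; GF-AFC added 30 min at 37C, fluorescence 405/540 nm; normalised to medium-only and DMSO wells, Hill fit.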
IP6K1 inhibitor: IP6K1 kinase inhibition. Q92551. IP6K1 kinase, ADP-Glo luminescence, 2 h; stronger effect = lower value. activity change, % (series mostly up to about 58 µM). actives 0.81% (n = 140,000); in the data active = activity change below about -25%; note: % is set by controls: 0 for no effect and ±100 for the full control effect
Target sequence (Q92551 whole entry, looked up): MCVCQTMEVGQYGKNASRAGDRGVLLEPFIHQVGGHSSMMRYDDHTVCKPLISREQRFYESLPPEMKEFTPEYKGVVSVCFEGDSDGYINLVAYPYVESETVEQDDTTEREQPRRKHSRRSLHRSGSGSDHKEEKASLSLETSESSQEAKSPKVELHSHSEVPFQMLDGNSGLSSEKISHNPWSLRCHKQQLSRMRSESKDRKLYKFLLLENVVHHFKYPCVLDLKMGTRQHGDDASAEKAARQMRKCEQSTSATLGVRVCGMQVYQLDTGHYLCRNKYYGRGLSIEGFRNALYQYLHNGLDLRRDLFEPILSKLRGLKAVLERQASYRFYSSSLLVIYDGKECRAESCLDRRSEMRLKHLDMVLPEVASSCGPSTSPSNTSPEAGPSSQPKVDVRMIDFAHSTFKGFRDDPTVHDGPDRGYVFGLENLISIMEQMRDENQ
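ADP-Glo luminescence measures ADP made by human IP6K1 during a 2 h RT reaction with ATP/IP6 (mix at 1.3 mM/130 uM); top library doses 57.5 and 19.1 uM final.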
The depositor's hits bear a star; [ ] = dose if it differs, or a comment. Unless noted, calls come from the whole dose curve; as a rule, active = well fitted curve in the direction sought with a large enough effect; inconclusive = small, poorly fitted or top-dose-only effect, or another doubt; inactive = no such curve, though single readings can be large; an effect the other way counts as inactive or inconclusive.

Screening NS(=O)(=O)c1ccc(NC(=O)c2c(F)cccc2Cl)cc1 returned KDM5B inh inactive.
For CN1CCOc2c(C(=O)NCc3cccnc3)cc(-c3ccccc3O)cc21 the results were KDM5B inh 31.6µM*, SNCA expr inhib -15.4%[87.6 µM], SNCA viab count -16.3%[87.6 µM] and IP6K1 inhibitor -17.8.
C[S+](=O)([O-])c1ccc(-c2nc(C(=O)NCCc3ccc(Cl)cc3)n3ccccc23)cc1 was read as KDM5B inh 89.1µM*, SNCA expr inhib 21.9%, SNCA viab count -0.5% and IP6K1 inhibitor 18.9.
O=C1NCCCC[C@@H]1Nc1ccc(-c2nc(COc3ccccc3)no2)cn1 was read as KDM5B inh 28.2µM*, SNCA expr inhib 16.4%, SNCA viab count 2.5% and IP6K1 inhibitor 2.5.
Screening N#Cc1ccccc1CN1CCc2cc(S(=O)(=O)N3CCOCC3)ccc21 returned KDM5B inh inactive.
For Cc1cc(N2CCOCC2)nc(Nc2ccc(NC(=O)Nc3cccc(Cl)c3)cc2)n1 the results were KDM5B inh inactive.
Screening c1ccc(-c2cc3c(cn2)NCCN(CC2CC2)C3)cc1 returned KDM5B inh 35.5µM*, SNCA expr inhib 78.4%[87.6 µM], SNCA viab count -24.3%[87.6 µM] and IP6K1 inhibitor -6.7.
Cc1nc(CC2CCN(c3nccc(-c4cccnc4)n3)CC2)no1 was read as KDM5B inh 22.4µM*, SNCA expr inhib 0.7%, SNCA viab count -2.8% and IP6K1 inhibitor -6.9.
For COc1cccc(CNCc2cccn2-c2nnc(N3CCN(C)CC3)s2)c1OC the results were KDM5B inh inactive.
O=C(Nc1cccc(C(F)(F)F)c1)c1nc2ccccc2nc1N1CCCC1 was read as KDM5B inh inactive.
`CC(=O)Nc1ccccc1-c1c(C)nn2c1N(C(=O)c1ccc(Oc3ccccc3)cc1)CCC2` gave KDM5B inh inactive, SNCA expr inhib inconclusive, SNCA viab count inconclusive and IP6K1 inhibitor 7.7.
For O=C(O)c1cc2cn(C3CC3)cc2s1 the results were KDM5B inh 25.1µM*, SNCA expr inhib -22.8%, SNCA viab count 0.0% and IP6K1 inhibitor -12.7.
For CCn1nc(C(=O)OC(C)C(=O)N2CCCc3ccccc32)c2ccccc2c1=O (stereo not drawn) the results were KDM5B inh inactive.
CCCCCCNC(=O)c1cccc2ncccc12 was read as KDM5B inh inactive.
`O=C(CCCC(=O)OCC(=O)c1ccc([N+](=O)[O-])cc1)Nc1cc(C(F)(F)F)ccc1Cl` gave KDM5B inh inactive.
For O=C(O)CC1C(=O)NCCN1Cc1c(F)cccc1Cl (stereo not drawn) the results were KDM5B inh inactive.
For Cc1cn2nc(C(=O)NCc3cccc(Cl)c3)cc2c(N(C)Cc2ccccc2)n1 the results were KDM5B inh 25.1µM*, SNCA expr inhib 2.5%, SNCA viab count -4.2% and IP6K1 inhibitor -6.4.
For CN(C)C[C@@H]1CN(Cc2ccncc2)C[C@H]1NC(=O)c1ccoc1 the results were KDM5B inh inconclusive, SNCA expr inhib -4.1%, SNCA viab count 1.0% and IP6K1 inhibitor 4.2.
CC(=O)c1ccc(NC(=O)C23CCC(C2)C(C)(C)C3=O)cc1 (stereo not drawn) was read as KDM5B inh inactive.
COc1ccc(F)cc1-c1ccc(C=O)cc1 was read as KDM5B inh 50.1µM*, SNCA expr inhib -8.0%[87.6 µM], SNCA viab count 3.1%[87.6 µM] and IP6K1 inhibitor -13.9.
Screening Cc1ccccc1-c1nc2cnccn2c1NCCC(=O)N1CCC(C)CC1 returned KDM5B inh 28.2µM*, SNCA expr inhib inconclusive, SNCA viab count 14.4% and IP6K1 inhibitor 18.9.
For COCCCNC(=O)c1cc2c(=O)[nH]c(-c3ccccc3)cn2n1 the results were KDM5B inh 25.1µM*, SNCA expr inhib 0.4%, SNCA viab count -18.9% and IP6K1 inhibitor 3.6.
For CCCc1noc(-c2ccn3c(CNC(=O)c4ccccc4OC)nnc3c2)n1 the results were KDM5B inh 3.16µM*, SNCA expr inhib 10.8%, SNCA viab count 18.2% and IP6K1 inhibitor 28.8.
Screening Cc1cc(C)cc(-c2ccc(C=O)cc2)c1 returned KDM5B inh 31.6µM*, SNCA expr inhib 24.8%[87.6 µM], SNCA viab count 2.7%[87.6 µM] and IP6K1 inhibitor -5.8.
`CC(OC(=O)C12CC3CC(CC(Cl)(C3)C1)C2)C(=O)c1c[nH]c2ccccc12` (stereo not drawn) gave KDM5B inh inactive.
